# Assay results: PubChem BioAssay
# The source made the active and inactive calls. The rule behind the calls is not given here.
# Molecular target: Pantothenate synthetase (Mycobacterium tuberculosis (strain ATCC 25618 / H37Rv)) (UniProt P9WIL5)
# Experiment: Coupled enzyme confirmation of inhibitors against recombinant Mtb PanC (AID 375);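 note: 0% = full reaction with vehicle and 100% = no enzyme background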
# Details: coupled enzyme assay; at 10 µM, hits give high values
# Pantothenate synthetase (Mycobacterium tuberculosis (strain ATCC 25618 / H37Rv)), sequence (P9WIL5 whole entry, looked up): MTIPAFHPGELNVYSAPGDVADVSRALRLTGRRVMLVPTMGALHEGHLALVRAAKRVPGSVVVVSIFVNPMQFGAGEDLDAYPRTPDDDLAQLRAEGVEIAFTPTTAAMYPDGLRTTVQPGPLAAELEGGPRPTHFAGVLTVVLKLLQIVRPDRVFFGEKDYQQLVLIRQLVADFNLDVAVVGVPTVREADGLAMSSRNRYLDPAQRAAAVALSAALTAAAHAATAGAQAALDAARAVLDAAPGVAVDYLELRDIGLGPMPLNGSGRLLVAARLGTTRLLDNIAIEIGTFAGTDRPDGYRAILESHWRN
row,Compound,inhibition
1,Cc1ccc(C)c(-n2nnnc2SCC(=O)NCCC2=CCCCC2)c1,3% (inactive)
2,O=C(NCC1CCCO1)C1c2ccccc2C(=O)N1C1CCCCCC1 (configuration not stated),0% (inactive)
3,Cc1cccc(C2c3c(n(C)c(=O)n(C)c3=O)N=C3c4ccccc4C(=O)C32)c1 (configuration not stated),7% (inactive)
4,CCNc1ccc(S(=O)(=O)C(F)(F)F)cc1NC(=O)C12CCC(CC1)C2,0% (inactive)
5,CCOC(=O)c1ccc2[nH]c3c(c2c1)CN(C)CC3,1% (inactive)
6,COC(=O)Nc1sc2c(c1C(N)=O)CCCCCC2,2% (inactive)
7,CCN1CCN(Cc2nc3c(c(=O)n(C)c(=O)n3C)n2CC(=O)c2ccccc2)CC1,2% (inactive)
8,O=C(COc1ccc2c(c1)OCO2)NC12CC3CC(CC(C3)C1)C2,4% (inactive)
9,O=C(Nc1ccccc1C(=O)N1CCOCC1)c1ccncc1,0% (inactive)
10,CC1CN(c2nc3ccccn3c(=O)c2/C=C(\C#N)S(=O)(=O)c2ccccc2)CC(C)O1 (configuration not stated),5% (inactive)
11,CC(=O)c1cccc(NC(=O)N2CCCC2C(=O)NCc2ccc(C)cc2)c1 (configuration not stated),4% (inactive)
12,O=C(O)/C=C/c1ccc(O)c(O)c1,1% (inactive)
13,O=C(C1=C(O)C(=O)N(Cc2ccccc2)C1c1ccncc1)c1ccco1 (configuration not stated),0% (inactive)
14,Cc1cc(NC(=O)CSc2nc(C3CCCCC3)nc3ccccc23)no1,0% (inactive)
15,CC(NC(=O)Nc1ccccc1)C(c1cccs1)N1CCOCC1 (configuration not stated),0% (inactive)
16,COC(=O)Nc1ccc(S(=O)(=O)N2CCN(c3ccc(F)cc3)CC2)cc1,0% (inactive)
17,O=C(Cn1ccc2ccccc2c1=O)NCCC(=O)N1CCN(C2CCCCC2)CC1,5% (inactive)
